Records with an inconclusive call do not appear. A number with no mark means an inactive call. The source made the active and inactive calls. The call rests on the fitted dose curve; in most records, active means well fitted cell-killing curve with a large enough effect in the repeat runs; inconclusive means weak or mixed curves; inactive means no such curve, though single readings can be large or run the other way.
assay: qHTS assay for identifying genotoxic compounds that show differential cytotoxicity against isogenic chicken DT40 cell lines with known DNA damage response pathways - Rad54/Ku70 mutant cell line (AID 743015); conditions: DT40 Rad54/Ku70 mutant viability, CellTiter-Glo, 40 h; series mostly up to 66.8 µM; activity change, negative = cytotoxicity: at the top concentration; further: nearly all actives have a fitted effect of over 60% in size
Source text: National Center for Advancing Translational Sciences [NCATS]
NIH Chemical Genomics Center [NCGC]
U.S. Environmental Protection Agency [EPA]
National Institutes of Environmental Health Sciences [NIEHS]
National Toxicology Program [NTP]
U.S. Food and Drug Administration [FDA]
DNA repair pathways play a critical role in cellular homeostasis by repairing DNA damage induced by endogenous processes and xenobiotics. Isogenic chicken DT40 cell lines deficient in different DNA repair pathways can be used to identify genotoxic compounds and aid in characterizing the nature of the DNA damage induced. Two DNA repair-deficient cell lines with disrupted genes, Rad54/Ku70 or Rev3, were used to screen the Tox21 10K compound library. Possible genotoxicity was based on the presence of a significant increase in cytotoxicity in one or more of the DNA repair-deficient cell lines compared to that observed in the parental DNA repair-proficient cell line. CellTiter Glo viability assay (Promega, Madison, WI) was used to measure cell viability in these cells after compound treatment. This assay includes the data from the Rad54/Ku70 mutant cell line.
Tox21 Assay Protocol Summary:
300 DT40 mutant cells in 5 uL/well were dispensed into white, solid-bottom 1536-well plates using a Multidrop Combi (ThermoFisher Scientific, Waltham, MA) dispenser. After the assay plates were incubated at 37 C/5% CO2 for approximately 0.5 hour, 23 nL of compounds dissolved in DMSO, positive controls or DMSO only was transferred into the assay plate by a pintool work station (Kalypsys, San Diego, CA). The assay plates were incubated at 37 C/5% CO2 for 40 hours. After 5 uL per well of CellTiter-Glo reagent was added into each well of the assay plates, the plates were incubated for 30 min at room temperature and the luminescence intensity of the plates was measured using a ViewLux (PerkinElmer, Shelton, CT) plate reader.
On the % scale 0 is the no-effect control and ±100 the full control effect; potency means the concentration at half of the fitted maximal effect.

SMILES | activity change, negative = cytotoxicity | Potency
CC(CN)CCCN (stereo not given) | -5.43% | 
NCCCN(CCO)CCO | -13.8% | 
CCOC(=O)C1=NN(c2ccccc2)C(=O)C1 | -1.7% | 
N#Cc1cc2ccccc2c2ccccc12 | -12.5% [at 95.1 µM] | 
ClC(Cl)(Cl)c1ccc(C(Cl)(Cl)Cl)cc1 | 0.868% | 
O=[N+]([O-])c1cccc(Cl)c1Cl | 7.97% | 
CC(=O)[C@@]1(O)CC[C@H]2[C@@H]3C[C@H](C)C4=CC(=O)CC[C@]4(C)[C@H]3CC[C@@]21C |  | 21.1 µM (active)
CCCCOc1cc(C(=O)OCCN(CC)CC)ccc1N |  | 8.04 µM (active)
NC(N)=NN=C(/C=C/c1ccc([N+](=O)[O-])o1)/C=C/c1ccc([N+](=O)[O-])o1 |  | 1.88 µM (active)
CCCCCOC(=O)c1ccc(O)cc1 |  | 61.9 µM (active)
CC(C)c1cccc(C(C)C)c1NC(=O)NS(=O)(=O)c1cc(C(C)(C)O)co1 | -14.4% | 
CCOC(=O)C1=C(C)NC(C)=C(C(=O)OC)C1c1cccc([N+](=O)[O-])c1 (stereo not given) |  | 26.6 µM (active)
O=C(CCN1CCN2CCCC2C1)N1c2ccccc2Sc2ccc(Cl)cc21 (stereo not given) |  | 23.7 µM (active)
Cl/C(=C\n1cncn1)c1ccc(Cl)cc1Cl | -12.8% | 
CC1(C)CCC(C)(C)c2cc(NC(=O)c3ccc(C(=O)O)cc3)ccc21 |  | 23.7 µM (active)
Cc1cc(O)ccc1N |  | 9.74 µM (active)
Cn1c(NCCN(CCO)CCCc2ccc([N+](=O)[O-])cc2)cc(=O)n(C)c1=O | -7.46% | 
O=C(/C=C/c1ccc(O)c(O)c1)O[C@@H]1C[C@](O)(C(=O)O)C[C@@H](O)[C@H]1O | 0.674% [at 95.1 µM] | 
COc1ccc(C(C)=O)cc1 | 16.2% [at 95.1 µM] | 
COCCO | 0.238% | 

SMILES | activity change, negative = cytotoxicity | Potency
CCCCCCCCC(CO)CCCCCC (stereo not given) | 3.17% | 
CCCOc1ccc2nc(NC(=O)OC)[nH]c2c1 |  | 0.335 µM (active)
CC(C)NCC(O)c1cc(O)cc(O)c1 (stereo not given) | 5.29% | 
COc1ccccc1OC(=O)Oc1ccccc1OC | -0.942% | 
C=C(C)C(=O)OCCN(C)C | -4% [at 95.1 µM] | 
C=CC(=O)OCC(C)OCC(C)OCC(C)OC(=O)C=C (stereo not given) |  | 17.2 µM (active)
CC(C)(C)c1ccc(OCC2CO2)cc1 (stereo not given) | -0.507% [at 95.1 µM] | 
CCOc1nc2cccc(C(=O)O)c2n1Cc1ccc(-c2ccccc2-c2nn[nH]n2)cc1 |  | 29.8 µM (active)
CN1CCN(C2=Nc3cc(Cl)ccc3Nc3ccccc32)CC1 |  | 26.6 µM (active)
CCCC(C)C | -2.97% [at 95.1 µM] | 
CN1CCC[C@@H]1c1cccnc1 | 5.89% | 
CN1CCN(C2=Nc3ccccc3Sc3ccc(Cl)cc32)CC1 |  | 10.6 µM (active)
c1ccc(CNCc2ccccc2)cc1 |  | 43.3 µM (active)
NCCCOCCOCCOCCCN |  | 7.7 µM (active)
Nc1ccc(C(=O)Nc2ccccc2N)cc1 |  | 1.88 µM (active)
CC(C(=O)O)c1ccc(-c2ccccc2)c(F)c1 (stereo not given) |  | inactive
O=C(Cl)c1ccc([N+](=O)[O-])cc1 | 2.28% | 
CCCCCCCCCCCCCCC1CO1 (stereo not given) | 3.44% | 
FC(F)(F)C(F)(F)C(F)(F)C(F)(F)C(F)(F)C(F)(F)CCI | 2.69% | 
CNCC[C@@H](Oc1ccccc1C)c1ccccc1 |  | 29.8 µM (active)
